Drawing on ChEMBL document CHEMBL1157539, “Thousands of chemical starting points for antimalarial lead identification” (Nature, 2010), this text covers Inhibition for 30 compounds.

SMILES strings stand for the structures. Where “and” joins values, the source holds several entries; their conditions need not be identical. Equal entries are not always repeated.

Format in all cases: functional
In assay [1] the test system is Plasmodium falciparum. The experiment in a line: GSK_TCMDC: Inhibition of Plasmodium falciparum 3D7 in whole red blood cells, using parasite LDH activity as an index of growth. Test compounds present at 2uM.
Assay [2] deals with Plasmodium falciparum. The assay can be described thus: GSK_TCMDC: Inhibition of Plasmodium falciparum Dd2 in whole red blood cells, using parasite LDH activity as an index of growth. Test compounds present at 2uM.
The subject of the next assay is HepG2. The assay can be described thus: GSK_TCMDC: Percent inhibition of human HepG2 cell line. Test compounds present at 10uM.

As to `CS(=O)(=O)Nc1ccc2[nH]cc(C3CCN(CC4CCC(NC(=O)/C=C/c5ccc(Cl)c(Cl)c5)CC4)CC3)c2c1` (stereo not given), the Inhibition (in general, the share of the control response that was lost under treatment) is 100% with Plasmodium falciparum [1], 86% with Plasmodium falciparum [2] and 22% with HepG2.
For `COc1c(F)cc(CC(C)NCC(O)c2cccc(Cl)c2)cc1F.Cl` (stereo not given), the Inhibition in the assay on Plasmodium falciparum [1] was 93%; in the assay with Plasmodium falciparum [2], 86%; with HepG2, 0%.
As for `CC[C@H]1CN2CC[C@H]1C[C@H]2[C@@H](O)c1cc(OCCCN(C)C)nc2ccc(OC)cc12`, the Inhibition amounted to 99% in the assay on Plasmodium falciparum [1], 8% in the assay on Plasmodium falciparum [2] and 0% in the assay with HepG2.
The corresponding values for `CC[C@H]1CN2CC[C@@H]1C[C@H]2[C@H](O)c1cc(N2CCC(C)CC2)nc2ccc(OC)cc12` are 99%, 98% and 16%.
In the case of `CC[C@H]1CN2CC[C@@H]1C[C@H]2[C@H](O)c1cc(N2CCSCC2)nc2ccc(OC)cc12`, the Inhibition in the assay on Plasmodium falciparum [1] is reported as 99%; with Plasmodium falciparum [2], 98%; in the assay on HepG2, 2%.
Take `COc1cccc(CCNC(C)Cc2ccc(OCCCCOc3ccccc3)cc2)c1` (stereo not given): the Inhibition in the assay on Plasmodium falciparum [1] turned out to be 97%; in the assay on Plasmodium falciparum [2], 90%; with HepG2, 100%.
In the case of `Oc1ccccc1CNCC(O)c1cc(C(F)(F)F)cc(C(F)(F)F)c1` (stereo not given), the figures for the Inhibition in the assay on Plasmodium falciparum [1], in the assay with Plasmodium falciparum [2] and in the assay with HepG2 were 99%, 100% and 15%, respectively.
As for `CCCCCCCc1cc(=O)c2ccccc2[nH]1`, the values for the Inhibition with Plasmodium falciparum [1], in the assay with Plasmodium falciparum [2] and with HepG2 were 96%, 94% and 5%, respectively.
Turning to `CCCc1c(C(=O)NC2CCC(CN3CCC(c4c[nH]c5ccccc45)CC3)CC2)cnn1-c1c(Cl)cc(Cl)cc1Cl` (stereo not given), the Inhibition amounted to 100% in the assay with Plasmodium falciparum [1], 49% in the assay on Plasmodium falciparum [2] and 41% with HepG2.
Consider `Br.CC[C@H]1CN2CCc3cc(OC)c(OC)cc3[C@@H]2C[C@@H]1C[C@H]1NCCc2c1cc(OC)c(O)c2I`, for which the values for the Inhibition in the assay with Plasmodium falciparum [1], in the assay with Plasmodium falciparum [2] and in the assay on HepG2 were 100%, 100% and 54%, respectively.
With `CC(C)CNCc1ccc(-c2cccc(CN(C(=O)CCC3CCCC3)C3CCN(Cc4ccccc4)CC3)c2)cc1.O=C(O)C(F)(F)F`, the values for the Inhibition in the assay on Plasmodium falciparum [1], in the assay on Plasmodium falciparum [2] and in the assay with HepG2 were 100%, 92% and 62%, respectively.
On to `O=C(NC1CCC(CN2CCC(c3c[nH]c4ccccc34)CC2)CC1)c1cc2ccccc2s1` (stereo not given), for which the Inhibition with Plasmodium falciparum [1] is 98% and 100%; in the assay on Plasmodium falciparum [2], 68% and 43%; with HepG2, 44%.
For the compound `Cl.c1ccc2c(NCCCCCCCCCNc3c4ccccc4nc4ccccc34)c3ccccc3nc2c1`, the results for the Inhibition with Plasmodium falciparum [1], with Plasmodium falciparum [2] and in the assay on HepG2 were 100%, 95% and 99%, respectively.
In the case of `CC[C@H]1CN2CC[C@@H]1C[C@H]2[C@H](O)c1cc(N2CCC(c3ccccc3)CC2)nc2ccc(OC)cc12`, the Inhibition with Plasmodium falciparum [1] turned out to be 99%; with Plasmodium falciparum [2], 98%; in the assay on HepG2 it was 45%.
On to `CN(CC(=O)N1CCN(S(=O)(=O)c2cccc(Cl)c2)CC1CN1CCCC1)c1ccc(Cl)c(Cl)c1` (stereo not given), for which the Inhibition came out at 89% in the assay on Plasmodium falciparum [1], 32% in the assay on Plasmodium falciparum [2] and 32% in the assay on HepG2.
With `CC(=O)N(Cc1ccccc1-c1cccc(CNCc2ccc3c(c2)OCO3)c1)C1CCN(Cc2ccccc2)CC1.O=C(O)C(F)(F)F`, the Inhibition in the assay on Plasmodium falciparum [1] is reported as 85%; with Plasmodium falciparum [2] it was 44%; in the assay on HepG2, 17%.
On to `CC(C)C[C@H](Nc1ccc(C#N)c2ccccc12)C(=O)N[C@@H]1CCCc2ccccc21.O=C(O)C(F)(F)F`, for which the Inhibition with Plasmodium falciparum [1] is 99%; with Plasmodium falciparum [2], 100%; in the assay with HepG2 it was 38%.
The corresponding values for `Cc1cccc2[nH]cc(C3CCN(CC4CCC(NC(=O)/C=C/c5ccc(Cl)c(Cl)c5)CC4)CC3)c12.Cl` (stereo not given) are 100%, 97% and 88%.
`CC(=O)Nc1ccc(OCCN(CC(C)C)c2ccc(C#N)c(C(F)(F)F)c2)c(Cl)c1`: the Inhibition with Plasmodium falciparum [1] was 94%; in the assay with Plasmodium falciparum [2] it was 94%; in the assay with HepG2, 13%.
For `O=C(NC1CCC(CN2CCC(c3c[nH]c4ccccc34)CC2)CC1)c1cn(Cc2ccccc2)c2ccccc12` (stereo not given), the Inhibition in the assay on Plasmodium falciparum [1] came out at 91%; with Plasmodium falciparum [2] it was 48%; in the assay with HepG2 it was 84%.
For `COC(=O)c1ccc(CC(C)NCC(O)c2ccc(Cl)c(Cl)c2)cc1` (stereo not given), the results for the Inhibition in the assay with Plasmodium falciparum [1], in the assay on Plasmodium falciparum [2] and with HepG2 were 87%, 33% and 0%, respectively.
The like results for `O=C(/C=C/c1ccc(Cl)c(Cl)c1)NCCC1CCC(N2CCC(c3c[nH]c4ccc(O)cc34)CC2)CC1` (stereo not given) were, in that order, 100%, 3% and 19%.
Turning to `O=C(/C=C/c1ccccc1Cl)NC1CCC(CN2C3CCC2CC(c2c[nH]c4ccccc24)C3)CC1` (stereo not given), the Inhibition with Plasmodium falciparum [1] stood at 100%; with Plasmodium falciparum [2] it was 98%; in the assay with HepG2, 56%.
The like results for `CN1CC=C(c2c[nH]c3ccc(Oc4ccccc4)cc23)CC1.O=C(O)C(=O)O` were, in that order, 98%, 98% and 40%.
Consider `C[C@H](Cc1ccc(OCCCCCCOc2ccccc2)cc1)NC[C@@H](O)c1cc(Br)no1.Cl`, for which the Inhibition was found to be 94% in the assay on Plasmodium falciparum [1], 70% in the assay on Plasmodium falciparum [2] and 21% in the assay with HepG2.
Take `O=C(/C=C/c1ccc(Cl)c(Cl)c1)N1CCC(CN2CCC(c3c(-c4ccc(F)cc4)[nH]c4ccccc34)CC2)CC1`: the Inhibition with Plasmodium falciparum [1] was found to be 100%; in the assay on Plasmodium falciparum [2] it was 98%; with HepG2, 19%.
With `CCOc1ccc(Br)cc1/C=C/C(=O)Nc1ccc2c(c1)C1CCC2N1C.O=C(O)C(F)(F)F` (stereo not given), the Inhibition in the assay on Plasmodium falciparum [1] is 89%; with Plasmodium falciparum [2] it was 26%; in the assay with HepG2, 60%.
`CC(NC(C)(C)C)C(O)c1ccc(Cl)c(C(F)(F)F)c1.Cl` (stereo not given): the Inhibition in the assay on Plasmodium falciparum [1] was determined as 97%; in the assay with Plasmodium falciparum [2] it was 97%; in the assay with HepG2, 0%.
As to `CC(Cc1ccc(Oc2ccccc2)cc1)NCC(O)c1cccc(C(F)(F)F)c1` (stereo not given), the Inhibition with Plasmodium falciparum [1] came to 98%; with Plasmodium falciparum [2], 99%; in the assay on HepG2, 16%.
As to `O=C(/C=C/c1ccccc1Cl)NC1CCC(CN2CCC(c3c[nH]c4ccccc34)CC2)CC1` (stereo not given), the Inhibition in the assay with Plasmodium falciparum [1] is 100% and 99%; in the assay on Plasmodium falciparum [2] it was 51% and 35%; in the assay on HepG2, 33% and 41%.
